“And” between values parts separate entries of the source, which are not always exact repeats. Equal entries are not always repeated. Records with an inconclusive call do not appear. Entries that show only a call come without a potency. The source made the active and inactive calls. The call rests on the fitted dose curve; in most records, active means well fitted cell-killing curve with a large enough effect; inconclusive means small, poorly fitted or top-dose-only effect; inactive means flat fitted curve, though single readings scatter.
Experiment: qHTS of pediatric cancer cell lines to identify multiple opportunities for drug repurposing: Primary screen for BT-12 cells (AID 1347101); further: nearly all actives have a fitted effect of over 25% in size
Conditions: BT-12 viability, CellTiter-Glo luminescence, 48 h; series mostly up to 57.3 µM
How it was run: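 Cells (500-1,000/well) rested 5 h, then received compounds for 48 h; metabolically active cells were measured by CellTiter-Glo luminescence. Final concentrations spanned up to 46 µM (MIPE, 11-point) or 0.59 nM-46 µM (NPC, 8-point) in primary screens, 11-point in follow-ups.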
For `CC(C)n1nc(-c2ccc3oc(N)nc3c2)c2c(N)ncnc21`, the Potency was 0.306 µM (active).
For `C[C@]12CCC3c4ccc(O)cc4CCC3C1CCC2=O` (some centres undefined), the Potency was “inactive”.
In the case of `CCOC1OC(=O)C[C@H]1NC(=O)[C@@H]1CCCN1C(=O)[C@@H](NC(=O)c1ccc(N)c(Cl)c1)C(C)(C)C` (some centres undefined), the Potency is reported as 1.37 µM (active).
With `COC(=O)N[C@H](C(=O)N1CCC[C@@H]1c1ncc(-c2ccc(-c3ccc(-c4cnc([C@@H]5CCCN5C(=O)[C@@H](NC(=O)OC)C(C)C)[nH]4)cc3)cc2)[nH]1)C(C)C` the Potency was 34.3 µM (active).
For `CC(C)(C)c1cc(C(=O)O)c(NC(=O)Nc2ccc3[nH]ncc3c2)s1`, the Potency was “inactive”.
With `CC(C)C(C)C=CC(C)C1CCC2C3=CC=C4CC(O)CCC4(C)C3CCC21C` (centres undefined) the Potency was “inactive”.
In the case of `Clc1ccc(-c2nc3sccn3c2C=NOCc2ccc(Cl)c(Cl)c2)cc1`, the Potency is reported as “inactive”.
For `C=C1C(=O)OC(CCCCCCCC)C1C(=O)O` (centres undefined), the Potency was “inactive”.
In the case of `O=C(NCCN1CCOCC1)c1ccc(Cl)cc1`, the Potency is reported as “inactive”.
With `Oc1ccc(C2CCN(c3ccnc4ccccc34)CC2)cc1O` the Potency was 7.69 µM (active).
With `CC1(C)CCC(CN2CCN(c3ccc(C(=O)NS(=O)(=O)c4ccc(NCC5CCOCC5)c([N+](=O)[O-])c4)c(Oc4cnc5[nH]ccc5c4)c3)CC2)=C(c2ccc(Cl)cc2)C1` the Potency was 30.6 µM (active).
With `NC1CCC(Nc2nc(Nc3ccc(C(=O)N4CCCCC4)cc3)c3ncn(-c4cccc(F)c4)c3n2)CC1` (centres undefined) the Potency was “inactive”.
For `NC1=N[C@@]2(c3cc(NC(=O)c4ccc(F)cn4)ccc3F)COC[C@@H]2CS1`, the Potency was 0.153 µM (active).
In the case of `CCc1ccc(OCc2ccccc2C(=O)Nc2ccc3nc(C)cc(N)c3c2)cc1`, the Potency is reported as 9.68 µM (active).
With `COc1ccc2c3c1OC1C[C@@H](O)C=C[C@@]31CCN(C)C2` (some centres undefined) the Potency was “inactive”.
For `O=c1[nH]cnc2c1ncn2[C@H]1CC[C@@H](CO)O1`, the Potency was “inactive”.
For `CC#CCn1c(N2CCC[C@@H](N)C2)nc2c1c(=O)n(Cc1nc(C)c3ccccc3n1)c(=O)n2C`, the Potency was “inactive”.
For `CC(C)(C(=O)NCC(F)(F)C(F)(F)F)C(=O)N[C@@H]1C(=O)Nc2ccccc2-c2ccccc21`, the Potency was 1.09 µM (active).
In the case of `CCCCCCCCCCCC1=C(O)C(=O)C=C(O)C1=O`, the Potency is reported as 0.0432 µM (active).
With `CNC(=O)c1ccccc1Sc1ccc2c(C=Cc3ccccn3)n[nH]c2c1` the Potency was 19.3 µM (active).
For `OC[C@H]1O[C@@H](n2cnc3c2NC=NC[C@@H]3O)C[C@H]1O`, the Potency was “inactive”.
In the case of `O=C1c2ccccc2-[n+]2ccc3c([nH]c4ccccc43)c21`, the Potency is reported as 6.85 µM (active).

Experiment: qHTS of pediatric cancer cell lines to identify multiple opportunities for drug repurposing: Primary screen for Rh18 cells (AID 1347102); further: nearly all actives have a fitted effect of over 65% in size
Conditions: Rh18 rhabdomyosarcoma viability, CellTiter-Glo luminescence, 48 h; series mostly up to 46 µM
How it was run: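 Viability after 48 h compound treatment at 37C, 500-1,000 cells/well, read as ATP luminescence with CellTiter-Glo. Primary screens used 11-point (MIPE, 0.78 nM-46 µM) or 8-point (NPC, 0.59 nM-46 µM) final concentrations; follow-up screens used 11-point dilutions.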
In the case of `CCCCC1C(=O)N(c2ccccc2)N(c2ccccc2)C1=O`, the Potency is reported as “inactive”.
In the case of `COC1CCC(N(C(=O)C2CCC(C)CC2)c2cc(C3=CCCCC3)sc2C(=O)O)CC1` (centres undefined), the Potency is reported as “inactive”.
In the case of `CCc1ccc(C=C2SC(=S)NC2=O)cc1`, the Potency is reported as “inactive”.
With `NS(=O)(=O)c1cccc2c1C(=O)c1cccc(O)c1C2=O` the Potency was 0.743 µM (active).
In the case of `Cc1nnc(C(C)C)n1C1C[C@H]2CC[C@@H](C1)N2CC[C@H](NC(=O)C1CCC(F)(F)CC1)c1ccccc1` (some centres undefined), the Potency is reported as “inactive”.
For `Cc1nc(N)sc1-c1ccnc(Nc2ccc(N3CCOCC3)cc2)n1`, the Potency was 16.6 µM (active).
In the case of `O=C(CCCCCCC(=O)Nc1ccccc1)NO`, the Potency is reported as 2.99 µM (active) and 4.18 µM (active).
With `CC(C)NCC(O)COc1cccc2[nH]ccc12` (centres undefined) the Potency was “inactive”.
For `O=C1NC(=O)C(c2ccccc2)(c2ccccc2)N1`, the Potency was “inactive”.
With `CON=C(C(=O)N[C@@H]1C(=O)N2C(C(=O)OCOC(=O)C(C)(C)C)=C(C=Cc3scnc3C)CS[C@H]12)c1csc(N)n1` the Potency was “inactive”.
In the case of `c1cc(-c2sc(-c3ccncc3)c(-c3ccncc3)c2-c2ccncc2)ccn1`, the Potency is reported as “inactive”.
In the case of `CN1C[C@H]2c3ccccc3Oc3ccc(Cl)cc3[C@@H]2C1`, the Potency is reported as “inactive”.
With `Clc1ccc(C(c2ccc(Cl)cc2)n2cc[n+](CC(OCc3ccc(Cl)cc3Cl)c3ccc(Cl)cc3Cl)c2)cc1` (centres undefined) the Potency was 23.5 µM (active).
With `OC[C@@H](O)[C@H](O)[C@H](O)[C@@H](O)CO` the Potency was “inactive”.
With `C=C1C(=O)[C@@]23C(CC[C@@H]1[C@H]2O)[C@@]12CO[C@]3(O)[C@@H](O)[C@@H]1C(C)(C)CC[C@@H]2O` (some centres undefined) the Potency was 9.35 µM (active).
With `CC(C)n1nc(-c2ccc3oc(N)nc3c2)c2c(N)ncnc21` the Potency was 0.235 µM (active).
With `C[C@]12CCC3c4ccc(O)cc4CCC3C1CCC2=O` (some centres undefined) the Potency was “inactive”.
In the case of `CCOC1OC(=O)C[C@H]1NC(=O)[C@@H]1CCCN1C(=O)[C@@H](NC(=O)c1ccc(N)c(Cl)c1)C(C)(C)C` (some centres undefined), the Potency is reported as “inactive”.
In the case of `COC(=O)N[C@H](C(=O)N1CCC[C@@H]1c1ncc(-c2ccc(-c3ccc(-c4cnc([C@@H]5CCCN5C(=O)[C@@H](NC(=O)OC)C(C)C)[nH]4)cc3)cc2)[nH]1)C(C)C`, the Potency is reported as 23.5 µM (active).
With `CC(C)(C)c1cc(C(=O)O)c(NC(=O)Nc2ccc3[nH]ncc3c2)s1` the Potency was “inactive”.
With `CC(C)C(C)C=CC(C)C1CCC2C3=CC=C4CC(O)CCC4(C)C3CCC21C` (centres undefined) the Potency was “inactive”.
In the case of `Clc1ccc(-c2nc3sccn3c2C=NOCc2ccc(Cl)c(Cl)c2)cc1`, the Potency is reported as “inactive”.
In the case of `C=C1C(=O)OC(CCCCCCCC)C1C(=O)O` (centres undefined), the Potency is reported as “inactive”.
For `O=C(NCCN1CCOCC1)c1ccc(Cl)cc1`, the Potency was “inactive”.
In the case of `Oc1ccc(C2CCN(c3ccnc4ccccc34)CC2)cc1O`, the Potency is reported as “inactive”.
For `CC1(C)CCC(CN2CCN(c3ccc(C(=O)NS(=O)(=O)c4ccc(NCC5CCOCC5)c([N+](=O)[O-])c4)c(Oc4cnc5[nH]ccc5c4)c3)CC2)=C(c2ccc(Cl)cc2)C1`, the Potency was 10.5 µM (active).
For `NC1CCC(Nc2nc(Nc3ccc(C(=O)N4CCCCC4)cc3)c3ncn(-c4cccc(F)c4)c3n2)CC1` (centres undefined), the Potency was “inactive”.
In the case of `NC1=N[C@@]2(c3cc(NC(=O)c4ccc(F)cn4)ccc3F)COC[C@@H]2CS1`, the Potency is reported as “inactive”.
In the case of `CCc1ccc(OCc2ccccc2C(=O)Nc2ccc3nc(C)cc(N)c3c2)cc1`, the Potency is reported as 8.33 µM (active).
For `COc1ccc2c3c1OC1C[C@@H](O)C=C[C@@]31CCN(C)C2` (some centres undefined), the Potency was “inactive”.
With `O=c1[nH]cnc2c1ncn2[C@H]1CC[C@@H](CO)O1` the Potency was “inactive”.
With `CC#CCn1c(N2CCC[C@@H](N)C2)nc2c1c(=O)n(Cc1nc(C)c3ccccc3n1)c(=O)n2C` the Potency was “inactive”.
With `CC(C)(C(=O)NCC(F)(F)C(F)(F)F)C(=O)N[C@@H]1C(=O)Nc2ccccc2-c2ccccc21` the Potency was “inactive”.
In the case of `CCCCCCCCCCCC1=C(O)C(=O)C=C(O)C1=O`, the Potency is reported as “inactive”.
In the case of `CNC(=O)c1ccccc1Sc1ccc2c(C=Cc3ccccn3)n[nH]c2c1`, the Potency is reported as 14.8 µM (active).
For `OC[C@H]1O[C@@H](n2cnc3c2NC=NC[C@@H]3O)C[C@H]1O`, the Potency was “inactive”.
With `O=C1c2ccccc2-[n+]2ccc3c([nH]c4ccccc43)c21` the Potency was 2.35 µM (active).
Potency means the concentration at half of the fitted maximal effect.
